Screens as filed in PubChem BioAssay.
GPR151 ag – activators of human GPR151; Q8TDV0; PathHunter beta-arrestin GPR151 cells, luminescence; activation, % at 11.2 µM; 650,000 compounds, 1% hits; AID 1508602; in the data active means activation above about 4.9%
Target sequence (Q8TDV0 whole entry, looked up): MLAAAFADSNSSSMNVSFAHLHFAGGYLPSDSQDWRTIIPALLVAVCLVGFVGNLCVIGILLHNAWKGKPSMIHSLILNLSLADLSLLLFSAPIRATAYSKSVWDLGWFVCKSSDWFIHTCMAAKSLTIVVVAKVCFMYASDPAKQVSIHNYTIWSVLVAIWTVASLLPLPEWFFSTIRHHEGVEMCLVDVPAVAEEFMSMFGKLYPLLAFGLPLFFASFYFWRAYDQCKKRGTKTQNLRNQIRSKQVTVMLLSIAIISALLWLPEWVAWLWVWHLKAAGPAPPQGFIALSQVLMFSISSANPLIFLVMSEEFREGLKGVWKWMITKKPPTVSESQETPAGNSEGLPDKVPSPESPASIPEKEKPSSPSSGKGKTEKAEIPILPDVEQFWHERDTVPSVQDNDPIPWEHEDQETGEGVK
MITF inh – blocks human microphthalmia-associated transcription factor. O75030. AlphaScreen MITF homodimerization, bead proximity signal. inhibition, % at 2.6 µM. 650,000 compounds, 0.91% hits. AID 1259374; in the data active means inhibition above about 50%
FBW7 activator – activators of human E3 ligase FBW7 | normalized activity (activation), % at 26.1 µM | 650,000 compounds, 0.13% hits | AID 1259310 | AlphaScreen FBW7–phospho-cyclin E peptide binding, activator screen | Q969H0; in the data active means normalized activity above about 1.9%;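 further: purified mutant Fbw7 with reduced substrate affinity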
TEAD-YAP block – TEAD-YAP interaction inhibition; HEK-TIYL cells, TEAD-Gal4/YAP UAS-luciferase luminescence; 640,000 compounds, 1.4% hits; inhibition, % at 9.12 µM; in the data active means inhibition above about 32%
MITF inh conf – human MITF inhibition, confirmation; inhibition, % at 2.6 µM; 4,700 compounds, 16% hits; AlphaScreen MITF homodimerization, biotin/His-MITF beads; shares compounds with MITF inh;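 active means inhibition above a cutoff derived from the DMSO control wells, cut at about 28% in these data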;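 further: inhibitors lower the bead chemiluminescence by keeping MITF from dimerizing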
AlphaScreen DR – AlphaScreen optical interference, dose response counter-screen; shares compounds with MITF inh; AlphaScreen optical interference counterscreen, cell-free; IC50, µM; AID 1259373; 480 compounds, 6% hits; call rule not given here
AS interf ctr – optically interferes with AlphaScreen signal; shares compounds with MITF inh; LysRS AlphaScreen counterscreen, signal interference, triplicate; inhibition, % at 2.6 µM; 4,700 compounds, 7.6% hits;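 active means inhibition above a cutoff derived from the DMSO control wells, cut at about 30% in these data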
A number is an active result; i = inactive; nt = no result given; ! = not confirmed by another sample. An excerpt weighted towards active compounds, which were near 3.5% of everything screened.

SMILES	GPR151 ag	MITF inh	FBW7 activator	TEAD-YAP block	MITF inh conf	AS interf ctr	others
COc1cccc(CN2CCN(CC3CC=CCC3)CC2)c1OC (stereo unspecified)	i	81	i	i	i	i
C=CCOc1ccccc1CNC1CCN(Cc2ccccc2)CC1	i	52.7	i	i	i	i
CCC1CCCCN1C(=O)Cn1nc([N+](=O)[O-])cc1C (stereo unspecified)	i	90.9	i	i	i	i
COc1ccccc1NS(=O)(=O)c1ccc2c(c1)OCCCO2	i	i	i	i	nt	nt
CCCCNCCOc1ccccc1OCC	i	61	i	i	33	i	AlphaScreen DR=i
CC(C)N(C(=O)CSc1ncccc1-c1nc2ccccc2[nH]1)C(C)C	i	i	i	i	nt	nt
O=[N+]([O-])c1cc(C=Nc2ccc(N3CCOCC3)cc2)c(O)c([N+](=O)[O-])c1	i	74.5	i	i	83.3	i	AlphaScreen DR=i
CC(C)CC(NCC(O)Cn1c2ccccc2c2ccccc21)C(=O)O (stereo unspecified)	i	i	i	i	nt	nt
C(=N\c1nc2ccccc2s1)/Nc1nc2ccccc2s1	i	52	i	i	i	i
COCCCNC(=O)/C(C#N)=C/c1ccc(OCC(=O)O)c(OC)c1	i	61.7	i	i	34.7	i	AlphaScreen DR=i
O=C(Nc1ccc(N2CCOCC2)cc1)c1ccc2nc(Nc3ccccn3)sc2c1	i	70.0	i	i	78.9	i	AlphaScreen DR=i
O=C(Nc1ccc(-c2nc3ccccc3o2)cc1)c1cc([N+](=O)[O-])ccc1Cl	i	i	i	i	nt	nt
COc1cc(N2CCN(C(=O)c3ccc(OC)c(OC)c3)CC2)nc(C)n1	i	107.1	i	i	i	i
CCOc1ccc(CN2CCC(C(=O)NCc3ccco3)CC2)cc1	i	83.2	i	i	i	i
NC(=O)CSc1ccc(C(N)=O)cc1[N+](=O)[O-]	i	63.7	i	i	38.8	i	AlphaScreen DR=i
CC(=O)c1cccc(NC(=O)/C=C/c2c(F)cccc2Cl)c1	i	i	i	i	nt	nt
O=C(O)c1cc2ncc(-c3n[nH]c(-c4cnc5cc(C(=O)O)nn5c4)c3[N+](=O)[O-])cn2n1	i	68	i	i	58	i	AlphaScreen DR=i
CCCC(=O)NC(c1ccc(O)c(OCC)c1)c1cc([N+](=O)[O-])c2cccnc2c1O (stereo unspecified)	i	i	i	i	nt	nt
N#Cc1ccc(NC(=O)CN2C(=O)C3CCCN3C(=O)c3ccccc32)cc1 (stereo unspecified)	i	72	i	i	i	i
COc1ccc(-c2cn3c(n2)sc2cc(C)ccc23)cc1	i	i	i	i	nt	nt
O=C(Nc1ccc(-c2cn[nH]c2)cc1)N(Cc1cccc(F)c1)C1CC1	i	i	i	i	nt	nt
CCN1CCC(N(Cc2cccc(OC)c2)C(=O)Nc2ccc(Cl)cc2)CC1	i	i	i	i	nt	nt
CC(NCc1ccc([N+](=O)[O-])cc1)C1COc2ccccc2O1 (stereo unspecified)	i	62.0	i	i	i	i
Cc1cccc(NC(=O)CSc2ccc(-c3ccccn3)nn2)c1	i	57	i	i	76	99
CCN1CCN(CC(=O)Nc2nnc(C)s2)CC1	i	74	i	i	i	i
SMILES	GPR151 ag	MITF inh	FBW7 activator	TEAD-YAP block	MITF inh conf	AS interf ctr	others
CCOC(=O)c1ccc(NC(=S)NCCCn2nc(C)c(Br)c2C)cc1	i	i	i	i	nt	nt
O=c1c2cnn(-c3ccccc3)c2nc(-c2ccccc2F)n1-c1ccc(Br)cc1	i	i	i	i	nt	nt
NC(=O)C1CCN(C(=S)NC(=O)C2CC2)CC1	i	i	i	i	nt	nt
Cc1nc(NC(=O)COc2ccccc2)sc1C(=O)N(C)C	i	i	i	i	nt	nt
Fc1ccc(CN2CCN(C3CCCCCC3)CC2)cc1	i	64.5	i	i	i	i
CC(C)C[C@@H]1NC(=O)[C@H]2CN(C(=O)NCc3ccccc3)CCN2C1=O	i	78	i	i	72	i	AlphaScreen DR=i
CC(C)(C)n1ncc2c(=O)n(Cc3ccccc3)cnc21	i	i	i	i	nt	nt
O=C1NC(=O)/C(=C\c2cccn2-c2ccc(C(=O)O)cc2)N1	i	66.1	i	i	i	i
CCOc1ccc(N(CCC#N)S(=O)(=O)c2ccc(Cl)cc2)cc1	i	i	i	i	nt	nt
Clc1ccc(-c2cn3c4ccccc4nc3n2CCCN2CCCCC2)cc1	i	i	i	i	nt	nt
COc1cccc(-c2nc(-c3ccccc3)no2)c1	i	i	i	i	nt	nt
O=S(=O)(c1ccccc1)N1CCN(C2CCCCCC2)CC1	i	59	i	i	i	i
CCN1CCN(CC(=O)N/N=C/c2ccc(Cl)c(Cl)c2)CC1	i	68	i	i	i	i
COc1ccc(OCCCCOc2ccc([N+](=O)[O-])cc2)cc1	i	i	i	i	nt	nt
CCOC(=O)/C(Cl)=N\Nc1ccccc1	i	i	i	i	nt	nt
N#CC1=C(N)Oc2c([nH]c(=O)[nH]c2=O)C1c1cccc([N+](=O)[O-])c1 (stereo unspecified)	i	i	i	i	nt	nt
OCCNc1ncnc2nc(N3CCN(Cc4ccc5c(c4)OCO5)CC3)[nH]c12	i	i	i	i	nt	nt
O=C(O)c1cc(C(=O)O)cc(-c2ccc(/C=N\n3cnnc3)o2)c1	i	63	i	i	38	i	AlphaScreen DR=i
COc1ccccc1N1C(=O)NC2CC1(C)Oc1ccc(Br)cc12 (stereo unspecified)	i	i	i	i	nt	nt
CCOc1ccc(C(=O)CC2(O)C(=O)N(C)c3ccccc32)cc1 (stereo unspecified)	i	i	i	i	nt	nt
O=C(CN1CCCCC1)N/N=C/c1ccc(OCC(=O)N2CCCCC2)cc1	i	i	i	i	nt	nt
Cc1ccc(/C=C2\C(=O)NC(=O)N(c3ccc(F)cc3)C2=O)o1	i	i	i	i	nt	nt
Cc1occc1C(=O)N/N=C/C=C/c1ccco1	i	80	i	i	44	i	AlphaScreen DR=i
CCN1CCCC1CNC(=O)c1cc2c(s1)CS(=O)(=O)C2 (stereo unspecified)	i	i	i	i	nt	nt
Cc1ccc(C)c(NC(=O)Nc2ccc(Nc3nc(C)cc(N4CCOCC4)n3)cc2)c1	i	i	i	i	nt	nt
SMILES	GPR151 ag	MITF inh	FBW7 activator	TEAD-YAP block	MITF inh conf	AS interf ctr	others
COc1ccc(CN2CCN(Cc3cccc(F)c3)CC2)c(OC)c1OC	i	i	i	i	nt	nt
OC(COCc1ccccc1F)CN1CCN(c2ccccc2)CC1 (stereo unspecified)	i	i	i	i	nt	nt
CC(=O)Nc1ccc(Nc2nc(Nc3ccncc3)nc3c2ncn3-c2ccsc2)cc1	i	i	i	i	nt	nt
CCCCOc1ccc(C(=O)N/C(=C/c2ccco2)C(=O)O)cc1	i	50.6	i	i	64.2	i	AlphaScreen DR=i
Clc1cccc(CN2CCN(Cc3ccccn3)CC2)c1	i	70	i	i	i	i
CCN(CC)c1ccc2c(=O)[nH][nH]c(=O)c2c1	i	i	i	i	nt	nt
O=S1(=O)c2cccc3cccc(c23)N1Cc1cccc(Br)c1	i	i	i	i	nt	nt
O=C(C1CCN(Cc2nc3ccccc3[nH]2)CC1)N1CCc2ccccc2C1	i	61.8	i	i	i	i
Cc1nnc2c(Nc3ccc(F)cc3)nc3ccccc3n12	i	i	i	i	nt	nt
OCc1ccc(-c2cnc(NCc3cccc(Cl)c3)c3nccn23)cc1	i	i	i	i	nt	nt
COc1ccc2c(=O)c(-c3ccc4c(c3)OCCO4)coc2c1	i	i	i	i	nt	nt
